Test results from PubChem BioAssay (Tox21).
A number with no mark means an inactive call. Inconclusive results are not listed. Where a call stands in place of a potency, no number is given. Activity calls are given as the source filed them. Unless noted, calls follow the shape of the dose curve; as a rule, active = well fitted curve in the direction sought with a large enough effect in the repeat runs; inconclusive = weak or mixed curves; inactive = no such curve, though single readings can be large; an effect the other way counts as inactive or inconclusive.

Columns and labels:
[1] = qHTS assay to identify small molecule antagonists of the estrogen related receptor (ERR) signaling pathway from Tox21 library - cell viability counter screen (AID 1224834); also: nearly all actives have a fitted effect of over 30% in size
Procedure, shortened: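 ERR cells, 2,000/well; 6 h settle at 37 C/5% CO2; pin-tool compound transfer in DMSO; 17.5 h at 37 C; CellTiter-Fluor, 30 min; fluorescence intensity.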

[2] = molecular target: Luciferin 4-monooxygenase (Photinus pyralis) (UniProt P08659); experiment: qHTS assay to identify small molecule inhibitors of firefly luciferase (AID 1224835); also: nearly all actives have a fitted effect of over 25% in size; also: potency is read from the fitted curve at half-maximal effect
Procedure, shortened: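 Biochemical qHTS: compounds run as interplate titrations against purified firefly enzyme, with D-luciferin and ATP each at its KM concentration. Light output recorded by CCD imaging.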

[3] = qHTS assay to identify small molecule agonists of the constitutive androstane receptor (CAR) signaling pathway - cell viability counter screen (AID 1224836); also: nearly all actives have a fitted effect of over 45% in size
Procedure, shortened: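 HepG2 cells stably carrying hCAR and a CYP2B6-2.2kb reporter were plated 4 h, then given compounds at 15 concentrations plus PK11195 (final 0.75 uM). After 23 h at 37 C, viability was read by CellTiter-Fluor fluorescence.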

[4] = qHTS assay to identify small molecule antagonists of the constitutive androstane receptor (CAR) signaling pathway - cell viability counter screen (AID 1224837); also: nearly all actives have a fitted effect of over 45% in size
Procedure, shortened: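 Viability was measured with CellTiter-Fluor in a HepG2 line carrying stably transfected hCAR and a CYP2B6-2.2kb construct. Cells were exposed for 23 hr at 37 C to 15 compound concentrations with 50 nM CITCO as agonist.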

[5] = qHTS assay to identify small molecule antagonists of the estrogen related receptor signaling pathway with the pleiotropic PPARgamma coactivator (PGC) from Tox21 10K library - cell viability counter screen (AID 1224840; active = well fitted cell-killing curve with a large enough effect in the repeat runs, not every such curve was filed as active; also: nearly all actives have a fitted effect of over 40% in size)
Procedure, shortened: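 Multiplexed viability counter screen in the PGC/ERR cell line: cells treated with DMSO-dissolved compounds for 17.5 hours at 37 C, then viability measured as CellTiter-Fluor fluorescence.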

[6] = molecular target: Thyrotropin receptor (Homo sapiens) (UniProt P16473); experiment: qHTS assay to identify small molecule agonists of the thyroid stimulating hormone receptor (TSHR) signaling pathway (AID 1224843; calls by dose curve; also: nearly all actives have a fitted effect of over 45% in size)
Procedure, shortened: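 HEK293/TSHR, 800 cells/well; cpd 30 min RT; add cAMP-d2 + anti-cAMP-cryptate, 1 h RT; fluorescence read on plate reader. 15-pt titration, n=3.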

[7] = qHTS assay to identify small molecule agonists of the hypoxia (HIF-1) signaling pathway - cell viability counter screen (AID 1224844; calls by dose curve; also: nearly all actives have a fitted effect of over 50% in size)
Procedure, shortened: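 Cytotoxicity was measured in parallel with the HRE-driven beta-lactamase readout: after 17 hrs of compound exposure at 37C, HRE-bla ME-180 cells received CellTiter-Glo and luminescence was recorded 30 min later.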

[8] = qHTS assay to identify small molecule agonists of H2AX (AID 1224845; active = well fitted activation curve with a large enough effect in the signal ratio in the repeat runs, not every such curve was filed as active; the % refers to the signal ratio)
Procedure, shortened: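 Wild-type CHO-K1 cells, plated overnight, exposed 3hr at 37C to 15 concentrations (0.76% DMSO final). Lysed, then HTRF anti-pH2AX (S139) cryptate and anti-H2AX-d2 antibodies, 24 hr room temperature; 665/620 nm emission read.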

[9] = qHTS assay to identify small molecule agonists of the hypoxia (HIF-1) signaling pathway (AID 1224846; active = well fitted activation curve with a large enough effect in the signal ratio in the repeat runs, not every such curve was filed as active; the % refers to the signal ratio)
Procedure, shortened: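 Compounds from the Tox21 10K library, dissolved in DMSO, are tested for induction of a hypoxia response element–controlled beta-lactamase reporter in ME-180 cells. Exposure lasts 17 hrs at 37C after a 5 hr settling period, followed by CCF4-AM FRET substrate.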

[10] = qHTS assay to identify small molecule agonists of H2AX - cell viability counter screen (AID 1224847; calls by dose curve; also: top concentration of the series differs between compounds; nearly all actives have a fitted effect of over 30% in size)
Procedure, shortened: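 Wild-type CHO-K1 cells (10% FBS medium) were plated overnight at 37C, exposed to compounds at 15 concentrations for 3 hr at 37C (0.76% DMSO final), and viability was read as CellTiter-Glo luminescence after 30 min at room temperature.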

[11] = qHTS RealTime-Glo MT Cell Viability Assay in HepG2 cells - 24 hour (AID 1224867); also: nearly all actives have a fitted effect of over 50% in size
Procedure, shortened: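 Compound treatment began 5 h after plating HepG2 cells (600/well) with NanoLuc luciferase and prosubstrate. Plates stayed at 37 C for 40 h; luminescence was captured at six time points, 0 h through 40 h.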

[12] = qHTS RealTime-Glo MT Cell Viability Assay in HEK293 cells - 32 hour (AID 1224868); also: top concentration of the series differs between compounds; nearly all actives have a fitted effect of over 50% in size
Procedure, shortened: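 Quantitative high-throughput screen of the Tox21 10K library in HEK293: cells and RealTime-Glo reagents plated together, compound added at 5 h, luminescence monitored through 40 h at 37 C.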

[13] = A CellTox Green Cytotoxicity Assay to monitor cytotoxicity in HEK293 cells - 0 hour (AID 1224869); also: nearly all actives have a fitted effect of over 50% in size
Procedure, shortened: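 Cells (HEK293, 600/well) and dye reagent are dispensed together. After 5 h at 37 C, 23 nL compound is pinned in. Plates stay at 37 C for 40 h with fluorescence read at 0h, 8h, 16h, 24h, 32h and 40h.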

[14] = qHTS RealTime-Glo MT Cell Viability Assay in HepG2 cells - 40 hour (AID 1224870); also: nearly all actives have a fitted effect of over 50% in size
Procedure, shortened: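 HepG2 cells (600/well) mixed with RealTime-Glo MT reagent, settled 5 h at 37 C/5% CO2 before compound addition. Nonlytic NanoLuc luminescence from viable-cell prosubstrate reduction read repeatedly during 40 h treatment at 37 C.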

[15] = molecular target: Nuclear receptor subfamily 1 group I member 3 (Homo sapiens) (UniProt Q14994); experiment: qHTS assay to identify small molecule agonists of the constitutive androstane receptor (CAR) signaling pathway (AID 1224839); also: nearly all actives have a fitted effect of over 15% in size; also: potency is read from the fitted curve at half-maximal effect;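 as to activation: HepG2 cells stably carrying human CAR and a CYP2B6 luciferase reporter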
Procedure, shortened: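 HepG2 cells stably expressing hCAR and a CYP2B6-2.2kb luciferase reporter were treated with compounds at 15 concentrations plus 0.75 uM PK11195 (final) for 24 h at 37 C; luminescence was read after ONE-Glo addition.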

[16] = qHTS assay to identify small molecule antagonists of the estrogen related receptor signaling pathway with the pleiotropic PPARgamma coactivator (PGC) from Tox21 10K library (AID 1224841; call rule not given here)
Procedure, shortened: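 Steps: plate 2,000 PGC/ERR cells per well; incubate 6 h at 37 C with 5% CO2; transfer compounds from DMSO stocks by pin tool; incubate 18 h at 37 C; add One-Glo; measure luminescence 30 min later.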

[17] = qHTS assay to identify small molecule antagonists of the estrogen related receptor (ERR) signaling pathway from Tox21 library (AID 1224848); also: nearly all actives have a fitted effect of over 50% in size
Procedure, shortened: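 Compounds dissolved in DMSO are pin-transferred onto ERR reporter cells (2,000 per well) that have settled for 6 h at 37 C. Plates then incubate 18 h at 37 C before ONE-Glo luciferase reagent and a luminescence read 30 min later.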

[18] = qHTS assay to identify small molecule agonists of the estrogen related receptor signaling pathway with the pleiotropic PPARgamma coactivator (PGC) from Tox21 10K library (AID 1224842); also: nearly all actives have a fitted effect of over 15% in size
Procedure, shortened: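 PGC/ERR reporter cell line, 2,000 cells per well, incubated 6 h at 37 C before 23 nL compound in DMSO was added. After 18 h at 37 C, One-Glo luminescence read following 30 min at room temperature.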

[19] = qHTS assay to identify small molecule agonists of the estrogen related receptor (ERR) signaling pathway from Tox21 library (AID 1224849; calls by dose curve; also: nearly all actives have a fitted effect of over 15% in size); conditions: ERR reporter cell line, ONE-Glo luciferase, 18 h; at 92.4 µM (top of the series) unless noted
Procedure, shortened: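 Cells carrying the ERR reporter were plated and allowed to settle for 6 h, exposed to library compounds for 18 h at 37 C, then lysed with ONE-Glo and luminescence measured.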

Sequence of Luciferin 4-monooxygenase (Photinus pyralis) (P08659 whole entry, looked up): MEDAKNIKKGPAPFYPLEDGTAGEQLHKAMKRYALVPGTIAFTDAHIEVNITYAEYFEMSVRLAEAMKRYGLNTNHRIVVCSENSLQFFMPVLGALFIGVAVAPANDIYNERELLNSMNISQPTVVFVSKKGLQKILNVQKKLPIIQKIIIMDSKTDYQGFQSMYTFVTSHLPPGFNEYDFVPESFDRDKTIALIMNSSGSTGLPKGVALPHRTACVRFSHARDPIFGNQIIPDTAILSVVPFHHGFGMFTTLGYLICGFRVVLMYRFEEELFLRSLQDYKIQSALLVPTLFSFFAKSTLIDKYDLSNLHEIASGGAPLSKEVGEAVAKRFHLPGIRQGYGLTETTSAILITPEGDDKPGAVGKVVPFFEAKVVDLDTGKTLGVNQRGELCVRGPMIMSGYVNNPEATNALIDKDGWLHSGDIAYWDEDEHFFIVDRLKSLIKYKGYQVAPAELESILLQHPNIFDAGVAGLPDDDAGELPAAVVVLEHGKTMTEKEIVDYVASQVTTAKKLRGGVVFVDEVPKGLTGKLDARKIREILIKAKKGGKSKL
Sequence of Thyrotropin receptor (Homo sapiens) (P16473 whole entry, looked up): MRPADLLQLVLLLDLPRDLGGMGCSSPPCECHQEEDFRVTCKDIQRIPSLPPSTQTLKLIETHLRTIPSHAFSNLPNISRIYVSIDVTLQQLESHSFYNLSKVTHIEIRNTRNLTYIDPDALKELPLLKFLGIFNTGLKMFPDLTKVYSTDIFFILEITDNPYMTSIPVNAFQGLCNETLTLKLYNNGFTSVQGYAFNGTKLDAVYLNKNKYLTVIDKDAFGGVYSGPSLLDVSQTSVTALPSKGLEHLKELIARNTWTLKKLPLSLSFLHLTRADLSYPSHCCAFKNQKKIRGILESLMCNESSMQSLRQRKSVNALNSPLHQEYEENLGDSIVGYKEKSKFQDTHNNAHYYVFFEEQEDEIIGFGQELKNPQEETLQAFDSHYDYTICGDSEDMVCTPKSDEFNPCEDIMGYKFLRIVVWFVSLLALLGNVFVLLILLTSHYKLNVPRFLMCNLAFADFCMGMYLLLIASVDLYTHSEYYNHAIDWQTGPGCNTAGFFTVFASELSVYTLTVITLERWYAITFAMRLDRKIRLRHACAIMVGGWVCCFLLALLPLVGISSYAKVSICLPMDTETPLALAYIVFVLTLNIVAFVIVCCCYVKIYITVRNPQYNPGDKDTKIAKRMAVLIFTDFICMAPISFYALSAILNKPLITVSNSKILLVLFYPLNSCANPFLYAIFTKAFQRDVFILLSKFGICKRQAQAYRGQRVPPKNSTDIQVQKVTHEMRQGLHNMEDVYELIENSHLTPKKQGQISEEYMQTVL
Sequence of Nuclear receptor subfamily 1 group I member 3 (Homo sapiens) (Q14994 whole entry, looked up): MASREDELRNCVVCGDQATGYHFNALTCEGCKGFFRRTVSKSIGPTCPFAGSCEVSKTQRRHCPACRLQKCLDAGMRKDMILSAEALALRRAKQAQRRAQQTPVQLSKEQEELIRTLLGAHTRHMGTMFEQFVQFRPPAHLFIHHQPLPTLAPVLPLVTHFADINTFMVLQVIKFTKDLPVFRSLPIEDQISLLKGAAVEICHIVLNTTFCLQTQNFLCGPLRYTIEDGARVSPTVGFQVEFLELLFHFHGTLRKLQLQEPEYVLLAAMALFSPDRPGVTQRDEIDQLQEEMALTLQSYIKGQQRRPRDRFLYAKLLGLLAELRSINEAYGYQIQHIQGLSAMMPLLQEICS

Row | Compound | Potency [1] | Potency [2] | Potency [3] | Potency [4] | Potency [5] | Potency [6] | Potency [7] | Potency [8] | outcome [9] | Potency [10] | Potency [11] | Potency [12] | Potency [13] | Potency [14] | Potency [15] | Potency [16] | Potency [17] | outcome [18] | activity change, positive = activation [19]
1 | Cc1ncsc1CCCl | inactive | inactive | inactive | inactive | inactive | inactive | inactive | inactive | inactive | inactive | inactive | inactive | inactive | inactive |  |  |  |  | 
2 | CCCSC(=O)N(CCC)CCC | inactive | inactive | inactive | inactive |  | inactive | inactive | inactive | inactive | inactive | inactive | inactive | inactive |  | inactive |  |  |  | 
3 | ClC(Cl)(Cl)C(Cl)(Cl)Cl | inactive | inactive | inactive | inactive | inactive |  | inactive | inactive | inactive | inactive | inactive | inactive |  | inactive |  |  |  |  | 
4 | O=C1OC(c2ccc(O)c(S(=O)(=O)O)c2)(c2ccc(O)c(S(=O)(=O)O)c2)c2c(Br)c(Br)c(Br)c(Br)c21 | inactive | inactive | inactive | inactive | inactive | inactive | inactive | inactive | inactive | inactive | inactive | inactive | inactive | inactive |  |  |  |  | 
5 | O=C1CN=C(c2ccccc2)c2cc([N+](=O)[O-])ccc2N1 | inactive | inactive | inactive | inactive | inactive | inactive | inactive | inactive | inactive | inactive | inactive | inactive | inactive | inactive |  | inactive | inactive |  | 
6 | CCOC(=O)NC(=S)Nc1ccccc1NC(=S)NC(=O)OCC | inactive | inactive | inactive | inactive | inactive |  | inactive | inactive | inactive | inactive | inactive |  | inactive |  |  | inactive |  | inactive | 11.4% (active)
7 | CC(C1CC1)C(O)(Cn1cncn1)c1ccc(Cl)cc1 (configuration not stated) | inactive | inactive | inactive | inactive | inactive | inactive | inactive | inactive | inactive | inactive | inactive |  | inactive | inactive |  |  |  |  | 
8 | CCOP(=S)(OCC)Oc1cc(-c2ccccc2)on1 | inactive | 31.7 µM (active) | inactive | inactive |  |  | inactive | inactive | inactive | inactive | inactive | inactive | inactive |  | 34.4 µM (active) |  |  |  | 
9 | N#Cc1ccncc1 | inactive | inactive | inactive | inactive | inactive |  | inactive |  | inactive | inactive | inactive | inactive | inactive | inactive |  | inactive | inactive | inactive | 5.77%
10 | [O]=[Cd] | inactive | inactive | inactive | inactive | inactive | inactive | inactive | inactive | inactive | inactive | inactive | inactive | inactive | inactive |  |  |  | inactive | -14%
11 | C[N+](=O)[O-] | inactive | inactive | inactive | inactive | inactive |  | inactive | inactive | inactive | inactive | inactive | inactive | inactive | inactive |  | inactive |  | inactive | 6.34%
12 | CC1=NNC(=O)N(/N=C/c2cccnc2)C1 | inactive | inactive | inactive | inactive | inactive |  | inactive | inactive | inactive | inactive | inactive | inactive | inactive | inactive |  | inactive |  | inactive | -0.152%
13 | CNC(=O)O/N=C(\C)SC | inactive | inactive | inactive | inactive | inactive |  | inactive | inactive | inactive | inactive | inactive | inactive | inactive | inactive |  |  |  |  | 
14 | O=C(O)C(Br)CBr (configuration not stated) | inactive | inactive | inactive | inactive | inactive | inactive | inactive | inactive | inactive | inactive | inactive | inactive | inactive | inactive |  |  |  |  | 
15 | CCCCOP(=O)(O)OCCCC | inactive | inactive | inactive | inactive | inactive |  | inactive |  | inactive |  | inactive | inactive | inactive | inactive |  |  |  |  | 
16 | C#CCN1C(=O)COc2cc(F)c(N3C(=O)C4=C(CCCC4)C3=O)cc21 | inactive | inactive | inactive | inactive |  | inactive | inactive | inactive | inactive | inactive | inactive | inactive | inactive | inactive | 48.6 µM (active) |  |  | inactive | -22.6%
17 | OC(Cn1cncn1)(c1ccc(F)cc1)c1ccccc1F (configuration not stated) | inactive | inactive | inactive | inactive | inactive | inactive | inactive | inactive | inactive |  | inactive | inactive | inactive | inactive |  |  |  |  | 
18 | O=[N+]([O-])c1ccc2c3c(cccc13)CC2 | inactive | inactive | inactive | inactive | inactive | inactive | inactive |  | inactive | inactive | inactive | inactive | inactive | inactive |  |  |  |  | 
